# Results taken from the supplement of paper PMC10105736.
# Unmarked numbers belong to inactive results.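 The calls were made as follows: active = MAPPIT score above the 99th percentile of random reference set scores in the same batch; inactive = at or below it.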
# Experiments:
# Assay in all cases: MAPPIT interaction score (arbitrary units); higher = stronger binary interaction signal, active = hit call of the paper
# [1] = molecular target: CG11570; details: pair source set: RRS
# [2] = molecular target: MFS16; details: MAPPIT configuration: N-N; pair source set: DPIM
# [3] = molecular target: Tsp; details: MAPPIT configuration: N-N; pair source set: DPIM
# [4] = molecular target: CG12155; details: MAPPIT configuration: N-N; pair source set: Lit-BS-16
# [5] = molecular target: Ravus; details: MAPPIT configuration: N-N; pair source set: screen_1
# [6] = molecular target: CG12268; details: MAPPIT configuration: N-N; pair source set: DPIM
# [7] = molecular target: mub; details: MAPPIT configuration: N-N; pair source set: DPIM
# [8] = molecular target: CG11275; details: MAPPIT configuration: N-N
# [9] = molecular target: CG8159; details: MAPPIT configuration: N-N; pair source set: Curagen_low_conf
# [10] = molecular target: CG11983; details: MAPPIT configuration: N-N; pair source set: screen_1
# [11] = molecular target: CG12112; details: MAPPIT configuration: N-N; pair source set: RRS
# [12] = molecular target: CG11723; details: MAPPIT configuration: N-N; pair source set: screen_2
# [13] = molecular target: CG31624; details: MAPPIT configuration: N-N; pair source set: screen_2
# [14] = molecular target: CG11555; details: MAPPIT configuration: N-N; pair source set: Curagen_high_conf
# [15] = molecular target: CG5708; details: MAPPIT configuration: N-C; pair source set: screen_4
# [16] = molecular target: CG12307; details: MAPPIT configuration: N-C; pair source set: screen_3
# [17] = molecular target: CG30324; details: MAPPIT configuration: N-C; pair source set: screen_3
# [18] = molecular target: en; details: MAPPIT configuration: N-C; pair source set: screen_4
# [19] = molecular target: CG11327; details: MAPPIT configuration: N-C; pair source set: screen_3
# [20] = molecular target: CG12253; details: MAPPIT configuration: N-C; pair source set: screen_3
# [21] = molecular target: Hsp70Aa; details: MAPPIT configuration: N-N; pair source set: Lit-BS-16
# [22] = molecular target: CG11961; details: MAPPIT configuration: N-N; pair source set: Lit-BS-16
# [23] = molecular target: CG12607; details: MAPPIT configuration: N-N; pair source set: Lit-BS-16
# [24] = molecular target: noc; details: MAPPIT configuration: N-N; pair source set: Curagen_high_conf
# [25] = molecular target: CG11596; details: MAPPIT configuration: N-N; pair source set: Finley_Y2H
# 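Also: HEK293T cells with Epo stimulation, STAT-responsive firefly luciferase reporter, fold induction versus unstimulated cells divided by the larger fold induction of two negative controls lacking either bait or prey.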
binder,measurement,setting,value
mRpS24 (protein) MNFLKKLLPQVATEVQQLSRSGFHTSSVCCRVQSGRYRITTKRNRPLTYEMANPPHFIGHRKSWNSWNTSTMKDALRPSQTAIEDVFIRKFVTGTWHALVCSEVIIKRQHNTIRIAALIRQAITPRKMYFLIGYTEELLSYWMQCPVTLELQTVGDKKDVVFKYI,MAPPIT interaction score,[1]; MAPPIT configuration: N-C,0.0908
same,MAPPIT interaction score,[1]; MAPPIT configuration: N-N,-0.09
same,MAPPIT interaction score,[2],0.186
same,MAPPIT interaction score,[3],0.192
Arr1 (protein) MVVNFKVFKKCSPNNMITLYMNRRDFVDSVTQVEPIDGIIVLDDEYVRQNRKIFVQLVCNFRYGREDDEMIGLRFQKELTLVSQQVCPPQKQDIQLTKMQERLLKKLGSNAYPFVMQMPPSSPASVVLQQKASDESQPCGVQYFVKIFTGDSDCDRSHRRSTINLGIRKVQYAPTKQGIQPCTVVRKDFLLSPGELELEVTLDKQLYHHGEKISVNICVRNNSNKVVKKIKAMVQQGVDVVLFQNGQFRNTIAFMETSEGCPLNPGSSLQKVMYLVPTLVANCDRAGIAVEGDIKRKDTALASTTLIASQDARDAFGIIVSYAVKVKLFLGALGGELCAELPFILMHPKPSRKAQLEAEGSIEA,MAPPIT interaction score,[4],0.0379
same,MAPPIT interaction score,[5],0.0915
mRpL52 (protein) MLKITKICLASSATSTAQRSIALTAPRAIDQKWRAAKGLPENPNAFGPLTNLPDYTYLDGRPTPLGANQKRRLIKQQEIATRIVELSGELEFAKQRHERLKANAESEKQRLIRSKLKPKGHFLLKK,MAPPIT interaction score,[6],-0.169
same,MAPPIT interaction score,[7],0.103
Adf1 (protein) MHTLTAAIEMDKLDANLEQQFDLNLIEAVKLNPVIYDRSHYNYKHFVRKAQTWKQIAETLGVPEQKCTKRWKSLRDKFAREMKLCQESRWRYFKQMQFLVDSIRQYRESLLGKCANGSQSANQVADPSQQQQAQQQTVVDIFAQPFNGSATTSAQALTHPHEITVTSDAQLATAVGKDQKPYFYEPPLKRERSEEEHSDNMLNTIKIFQNNVSQAVSAEDQSFGMVVTDMLNTLGVRQKAEAKVHIIKYLTDMQLLAQHNKY,MAPPIT interaction score,[8]; pair source set: screen_1,2.6 (active)
same,MAPPIT interaction score,[9],-0.0528
Cdlc2 (protein) MSDRKAVIKNADMSEEMQQDAVDCATQALEKYNIEKDIAAFIKKEFDKKYNPTWHCIVGRNFGSYVTHETRHFIYFYLGQVAILLFKSG,MAPPIT interaction score,[10],4.18 (active)
Edg78E (protein) MYKYLFCLALIGCACADNINKDAQIRSFQNDATDAEGNYQYAYETSNGIQIQEAGNANGARGAVAYVSPEGEHISLTYTADEEGYHPVGDHLPTPPPVPAYVLRALEYIRTHPPAPAQKEQQ,MAPPIT interaction score,[11],2.76 (active)
su(sable) (protein) MSVALADEPLIDLEEDLEDGEIDDDEEDEQQSSKIQVQKKTFVGDDDVQFVGVEAKNQNDDEDVVYVGPSTDAVCLQNSNSTKSKKPRPLEDDHASSIELAIANALKKKGIEPPMPRMRSSNQDTSDQSLEGSGEGLATANPLLQSTRSSRRRKRKKEREREQKKDKEQQNRSRRDENDVSVVPGGVEDMDEYEMMNVRGGSPPPGGAAPPLSSCGQRFSGADWDMDDGSAATGAAGLGAGGGGGYNSHSSYDSYSDEETNGPGLMNQRRRTRRDNEKEHQRGVNNRKRRDRDRLEGGLAGSGSKRNRRDSGEGGGGGQEKMGGSNRVEPRKLELCKFYLMDCCAKRDKCSYMHKEFPCKYYYLGMDCYAGDDCLFYHGEPLSEQLRNVLLKHMETAPKEILGDFKRISRDIAIVQMTRRHEQLCDQLNRENTWNSIGCGLMGKRQDHQMQQQQQQLQHQQLQQQQEQQQTQQQAAADGGGCIPSLLDMVINPPLSENKRKSRWTEKMGAKAAAGAAGSSERDSTSPDAKPLPPHLDLANLSHVLSAENMAKLNKLGITNLEQMLQVPFGQLTEAGLTLVEIGEIQRKAEDAKPQTQAELESSTPPSKRETEANNSNSKSNGLIMVDYTQYLKDAHVSFSGNDPLDDDRDDDEQLIIDDGNDSTAEEDQQPKKAKAPPAATHESSTEEAPLPSVFDLPSFMNNMLGQGSSARQLLPASATSPNQENAHLPGGDQSTHKSAPIGGGTSTNVLGRILFGDKQSDPEARAAFYRDIIRNPFKAHSGDGDVDSSNENSNSNSHSLTPTPTPEPGSQSPKPEDHDQDMPELPVIAPALPPTTPSLYVRRSMYDFDPVKEQEHGRQELLTEEKEQYQRDTDMRLPFEPMKHYMPATEIDAAIFSHTPIRWQLHEVTIEESSYAQIRASALHKEQRELRDPRMRRILGLPETPDNSGPLGSVPIMGPSSFSVDNIARCATTIASPDLETAVRDSTPSSPPPSVVNLPSMSVPPPSMRVPPPNIQVEKPTVRTDPRRDPRRAVLQAPTKGASTANTTAPNASGGSKQISEIRSLLQVSNWYNNLGTNNKIMVNQQLALVFTELKKFHQLPNDAPKIFDVSFIVNNTTLQQIFAKLFIFVDDNGEVVQIPEEPNGNGAALGGGGDSGGGVGGGGGGGGVVLPNLSQPPPNLSQMLRLPPPNIRMLRMSGMMMQMGNVGPPFNQPPPRGGLMGMPPNGNGLNQGVGNLGGLGQLGINQGGGPVPNGNPFNPFGGNNGGGAGVMNNMNSMGNMGMGFNNFNNNGGRGGHFPGGGSGGNGNGNNRNQRGGNHRNRNI,MAPPIT interaction score,[12],0.327
same,MAPPIT interaction score,[13],1.52
PolE2 (protein) MDVDLLPLRKRITNTFKLCGFLIRSENSSYLAEQLLPFDAAERDKWLTVITENLQSQKLLTPHVERAALEKAINELNRVGLDEGETVFALIDAFTVPRFRYNQRIKKFELDTQPRQLLTAPRMKSDYMQQRYAMLLQKTLRHDLFAPAVIQDGVGAEAQAKKFKLQFAENLLATSAMKEAVVLGLLTQLKEGKFYVEDPTGCVQLDLTGARFHAGFFCEGCFVLAEGNYNNGVLKVDGLGFPPAEPANSSRAFFGTANTWGGESAKLLKYSAGLQELERTNTETTIVFLSDVRLDLPVVMEKLRQLFVGYDSCPPQAIVLMGPFTASTRNHHELRHHLDALGGLAAGCEQLKKQTDLILVPSSEDPTAPNILPRAPIPECLAAGLLKAWPRTQLATNPCRLQYCTQQIVVCRLDLMAKFCRNTLHFPEDTSQIEQHFARTIVCQGHLVPIHPIAMPVHWDYDPALWLYPLPDLIVMGDSCQSFSSSQHGCTVLNTGSFVKSKFAFKVYIPATRTIEDSEIPDELE,MAPPIT interaction score,[14],0.14
same,MAPPIT interaction score,[15],1.19
osk (protein) MAAVTSEFPSKPISYTSTNTSAKTYYLKSVKKRVTTCFQQLRDKLQSSGSFRKSSSSCLNQIFVRSDFSACGERFRKIFKSARKTELPELWKVPLVAHELTSRQSSQQLQVVARLFSSTQISTKEITYNSNSNTSENNMTIIESNYISVREEYPDIDSEVRAILLSHAQNGITISSIKSEYRKLTGNPFPLHDNVTDFLLTIPNVTAECSESGKRIFNLKASLKNGHLLDMVLNQKERTSDYSSGAPSLENIPRAPPRYWKNPFKRRALSQLNTSPRTVPKITDEKTKDIATRPVSLHQMANEAAESNWCYQDNWKHLNNFYQQASVNAPKMPVPINIYSPDAPEEPINLAPPGHQPSCRTQSQKTEPTENRHLGIFVHPFNGMNIMKRRHEMTPTPTILTSGTYNDSLLTINSDYDAYLLDFPLMGDDFMLYLARMELKCRFRRHERVLQSGLCVSGLTINGARNRLKRVQLPEGTQIIVNIGSVDIMRGKPLVQIEHDFRLLIKEMHNMRLVPILTNLAPLGNYCHDKVLCDKIYRFNKFIRSECCHLKVIDIHSCLINERGVVRFDCFQASPRQVTGSKEPYLFWNKIGRQRVLQVIETSLEY,MAPPIT interaction score,[16],2.35
same,MAPPIT interaction score,[17],0.362
same,MAPPIT interaction score,[18],0.844
Lcp2 (protein) MFKFVMILAVVGVATALAPVSRSDDVHADVLSRSDDVRADGFDSSLHTSNGIEQAASGDAHGNIHGNFGWISPEGEHVEVKYVANENGYQPSGAWIPTPPPIPEAIARAVAWLESHPPAPEHPRHH,MAPPIT interaction score,[8]; pair source set: Curagen_high_conf,0.91
Eh (protein) MNCKPLILCTFVAVAMCLVHFGNALPAISHYTHKRFDSMGGIDFVQVCLNNCVQCKTMLGDYFQGQTCALSCLKFKGKAIPDCEDIASIAPFLNALE,MAPPIT interaction score,[19],1.52
Sry-alpha (protein) MEQLLAQLHTCSELIAEGYSSTGNIGWLNEFCATFLDFASDLKARLPEVAPSGANLDVETIFLCLTQVVTCITHLERTISMEAPHMTRQHFLDRLDWCLRRLLVSLTQLEGNVTPVKNLEDHSFVELMDLALDHLDDYMEKLAQQRNNSLHILEESFTEDTYQLASIVNHIVRHALAFANVAIHSDKKALTALCETLLAECATFHEEAGEPNSGHRKLEALSLERALYALESFLNEALLHLLFVSLIDLENASVEKLKDALQRDPAGAQELISAFDTNMDRIQQIGVLAIAFSQDIKTKTIVRSCLASLESLDACIVPALQLPESTSSAHHAEVLQEHFNQELLIFRNVIHEIIDSCSLINNYLDMLGERIHVQDKSHLKLIVQRGGVVVDHFRLPVNYSGLSEDGKRVHKDLILILRECQAVVNLDVPVDPKRIVKRLKILYSVLAKLRDLICRDNLEPDSSVASEAQVPSSATRTFVRSSRSFGKRHRSFVKQTGNCSVFGPQDSLAESGHSESDLISFQITEILRLD,MAPPIT interaction score,[20],0.332
same,MAPPIT interaction score,[21],3.5 (active)
Sod3 (protein) MMQYLVVSLALCATICSAAQTRNMPIQAIAYLIGPVQSDNTQVKGNVTFTQNDCGQNVHVRVQLEGLKEGKHGFHIHEKGDLTNGCISMGAHYNPDKVDHGGPDHEVRHVGDLGNLEANSTGIIDVTYTDQVITLTGKLGIIGRGVVVHELEDDLGLGNHTDSKKTGNAGGRIACGVIGIK,MAPPIT interaction score,[22],-0.0996
same,MAPPIT interaction score,[23],0.262
same,MAPPIT interaction score,[24],0.249
TfIIFbeta (protein) MSKEDKEKTQIIDKDLDLSNAGRGVWLVKVPKYIAQKWEKAPTNMDVGKLRINKTPGQKAQVSLSLTPAVLALDPEEKIPTEHILDVSQVTKQTLGVFSHMAPSDGKENSTTSAAQPDNEKLYMEGRIVQKLECRPIADNCYMKLKLESIRKASEPQRRVQPIDKIVQNFKPVKDHAHNIEYRERKKAEGKKARDDKNAVMDMLFHAFEKHQYYNIKDLVKITNQPISYLKEILKDVCDYNMKNPHKNMWELKKEYRHYKTEEKKEEEHKSGSSDSE,MAPPIT interaction score,[25],0.174
